Results published in PubChem BioAssay (NCATS).
Several values for one entry are separate records, joined by “and”; a condition that tells them apart may be missing. Identical values can stand only once. Results filed as inconclusive are left out. A call without a number means that no potency is given here. Some structures have more than one record in an assay (separate samples or runs), and their calls can disagree. Activity calls are given as the source filed them. Unless noted, the call rests on the fitted dose curve; in most records, active means well fitted curve in the direction sought with a large enough effect; inconclusive means small, poorly fitted or top-dose-only effect, or another doubt; inactive means no such curve, though single readings can be large; an effect the other way counts as inactive or inconclusive.

Assays:
[1] = P-glycoprotein substrates identified in KB-8-5-11 adenocarcinoma cell line, qHTS therapeutic library screen (AID 1346987); conditions: KB-8-5-11 (P-gp overexpressing) viability, CellTiter-Glo, 72 h; for Potency: outcome: dose series up to 44.5 µM unless noted, series mostly up to 44.5 µM; further: potency means the concentration at half of the fitted maximal effect; on all read-outs here: nearly all actives have a fitted effect of over 65% in size
How it was run: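 KB-8-5-11, a colchicine-selected P-gp-overexpressing KB-3-1 subline, was grown without colchicine for the assay. Cells were seeded at 500 cells/well, dosed in concentration-response and incubated 72 h at 37 degree C, 5% CO2. Viability was read by CellTiter-Glo luminescence.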

[2] = Natriuretic polypeptide receptor (hNpr1) antagonism - Pilot counterscreen GloSensor control cell line (AID 1347045; calls by dose curve; further: potency means the concentration at half of the fitted maximal effect); conditions: HEK293 cGMP GloSensor cells, SNP-stimulated luminescence, 20 min; series mostly up to 38.3 µM
How it was run: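 HEK293 cGMP GloSensor cells preloaded 2 h with 2% GloSensor reagent, then compound 30 min before baseline luminescence read. Stimulated with 50 uM sodium nitroprusside, 20 min at room temperature, then read again; counterscreen for Npr1 antagonism.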

[3] = target: Atrial natriuretic peptide receptor 1 (Homo sapiens) (UniProt P16066); test: Natriuretic polypeptide receptor (hNpr1) antagonism - Pilot screen (AID 1347049; calls by dose curve;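 further: agonist-evoked cGMP luminescence read 20 min after hNppA addition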; further: potency means the concentration at half of the fitted maximal effect); conditions: hNpr1 cells, antagonist mode cGMP read-out; series mostly up to 57.5 µM
Chain of Atrial natriuretic peptide receptor 1 (Homo sapiens) (P16066 whole entry, looked up): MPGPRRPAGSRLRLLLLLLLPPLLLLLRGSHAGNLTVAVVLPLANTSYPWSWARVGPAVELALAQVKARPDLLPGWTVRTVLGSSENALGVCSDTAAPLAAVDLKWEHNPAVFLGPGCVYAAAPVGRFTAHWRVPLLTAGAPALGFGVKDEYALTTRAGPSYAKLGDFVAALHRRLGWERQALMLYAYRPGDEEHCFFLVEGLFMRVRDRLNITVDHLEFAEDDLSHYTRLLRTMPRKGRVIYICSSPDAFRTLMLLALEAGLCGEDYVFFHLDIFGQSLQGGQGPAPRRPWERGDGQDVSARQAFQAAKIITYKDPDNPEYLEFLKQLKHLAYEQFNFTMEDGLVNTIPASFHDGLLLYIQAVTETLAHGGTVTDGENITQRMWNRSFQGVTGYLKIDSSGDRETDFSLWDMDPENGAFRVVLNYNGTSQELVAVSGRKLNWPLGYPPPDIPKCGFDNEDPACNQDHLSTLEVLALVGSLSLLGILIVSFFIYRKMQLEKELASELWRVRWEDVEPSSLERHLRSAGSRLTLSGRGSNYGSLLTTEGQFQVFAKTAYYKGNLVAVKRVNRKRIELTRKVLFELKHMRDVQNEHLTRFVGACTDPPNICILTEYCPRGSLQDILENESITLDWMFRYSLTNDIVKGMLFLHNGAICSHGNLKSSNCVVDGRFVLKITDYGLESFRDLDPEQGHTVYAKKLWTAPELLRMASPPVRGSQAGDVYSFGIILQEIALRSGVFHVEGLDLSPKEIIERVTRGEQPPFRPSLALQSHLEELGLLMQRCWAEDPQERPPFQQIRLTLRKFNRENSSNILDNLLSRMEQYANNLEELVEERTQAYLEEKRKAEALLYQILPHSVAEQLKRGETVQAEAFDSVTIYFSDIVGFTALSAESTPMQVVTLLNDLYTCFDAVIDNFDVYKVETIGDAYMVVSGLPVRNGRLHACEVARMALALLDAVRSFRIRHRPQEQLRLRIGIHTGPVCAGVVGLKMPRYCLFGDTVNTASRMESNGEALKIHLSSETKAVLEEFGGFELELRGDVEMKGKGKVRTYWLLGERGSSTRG
How it was run: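 HEK293 cells expressing hNpr1 and GloSensor cGMP luciferase, 1500/well, loaded with 2% GloSensor reagent 2 h, compound 30 min at room temperature; luminescence read before and 20 min after 0.1 nM hNppA stimulation.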

[4] = target: Atrial natriuretic peptide receptor 2 (Homo sapiens) (UniProt P20594); test: Natriuretic polypeptide receptor (hNpr2) antagonism - Pilot subtype selectivity assay (AID 1347050; calls by dose curve; further: potency means the concentration at half of the fitted maximal effect); conditions: NPR2-expressing cells, cGMP antagonist-mode read-out; series mostly up to 38.3 µM
Chain of Atrial natriuretic peptide receptor 2 (Homo sapiens) (P20594 whole entry, looked up): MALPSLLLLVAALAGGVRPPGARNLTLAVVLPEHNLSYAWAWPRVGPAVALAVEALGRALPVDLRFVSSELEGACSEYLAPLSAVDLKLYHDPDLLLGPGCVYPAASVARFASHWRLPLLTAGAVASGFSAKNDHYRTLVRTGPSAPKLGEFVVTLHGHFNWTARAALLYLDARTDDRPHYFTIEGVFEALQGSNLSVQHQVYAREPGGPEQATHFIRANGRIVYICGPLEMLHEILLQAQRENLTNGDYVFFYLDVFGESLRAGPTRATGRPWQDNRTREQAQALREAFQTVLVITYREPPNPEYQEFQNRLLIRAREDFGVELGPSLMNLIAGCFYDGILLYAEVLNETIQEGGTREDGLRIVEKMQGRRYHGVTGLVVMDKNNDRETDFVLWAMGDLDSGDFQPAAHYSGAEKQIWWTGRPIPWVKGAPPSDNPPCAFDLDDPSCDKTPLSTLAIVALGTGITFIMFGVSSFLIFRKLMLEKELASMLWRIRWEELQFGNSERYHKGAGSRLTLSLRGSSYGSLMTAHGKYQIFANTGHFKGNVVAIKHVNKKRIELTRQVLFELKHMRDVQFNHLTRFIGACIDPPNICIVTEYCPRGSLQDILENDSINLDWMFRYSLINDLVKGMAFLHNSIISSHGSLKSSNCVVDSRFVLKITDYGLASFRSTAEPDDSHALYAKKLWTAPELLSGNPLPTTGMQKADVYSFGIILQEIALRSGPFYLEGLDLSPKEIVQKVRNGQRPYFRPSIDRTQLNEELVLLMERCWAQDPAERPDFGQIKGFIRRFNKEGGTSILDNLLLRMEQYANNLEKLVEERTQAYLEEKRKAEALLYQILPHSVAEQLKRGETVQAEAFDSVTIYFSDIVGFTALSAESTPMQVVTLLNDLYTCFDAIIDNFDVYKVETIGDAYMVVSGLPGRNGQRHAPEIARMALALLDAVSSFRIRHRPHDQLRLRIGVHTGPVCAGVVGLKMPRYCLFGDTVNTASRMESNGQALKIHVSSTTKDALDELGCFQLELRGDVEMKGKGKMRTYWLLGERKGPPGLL
How it was run: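 HEK293 cells expressing hNpr2 and a GloSensor cGMP luciferase sensor, 1500/well, preloaded 2 h with 2% GloSensor reagent, compound 30 min, then 1 nM hNppC for 20 min. Antagonism from luminescence after versus baseline pre-read; LOPAC in 1:5 titrations.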

[5] = NS1 protein of Zika virus - qHTS assay to identify small molecule inhibitors in human HEK 293 cells (AID 1347053); conditions: HEK293 ZIKV MR766 infection, NS1 TR-FRET, 24 h; series mostly up to 46.1 µM; further: nearly all actives have a fitted effect of over 55% in size; further: potency means the concentration at half of the fitted maximal effect
How it was run: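 HEK 293 cells, seeded 20 h at 37 C, were pretreated with compound 1 h, then infected with ZIKV MR766 (MOI = 0.5) for 24 h. NS1 was read by TR-FRET with two anti-NS1 antibodies, normalized to uninfected and infected wells.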

[6] = target: T1, Tyrosine-protein phosphatase non-receptor type substrate 1 (Homo sapiens) + Leukocyte surface antigen CD47 (Homo sapiens) (UniProt P78324+Q08722); test: CD47-SIRPalpha protein protein interaction - LANCE assay qHTS validation (AID 1347057; active means well fitted curve in the direction sought with a large enough effect in the signal ratio, with a control signal flat, not every such curve was filed as active; the % refers to the signal ratio); conditions: Recombinant CD47-His / biotin-SIRPalpha, TR-FRET ratio; series mostly up to 38.3 µM
T1 sequence (P78324 whole entry, looked up): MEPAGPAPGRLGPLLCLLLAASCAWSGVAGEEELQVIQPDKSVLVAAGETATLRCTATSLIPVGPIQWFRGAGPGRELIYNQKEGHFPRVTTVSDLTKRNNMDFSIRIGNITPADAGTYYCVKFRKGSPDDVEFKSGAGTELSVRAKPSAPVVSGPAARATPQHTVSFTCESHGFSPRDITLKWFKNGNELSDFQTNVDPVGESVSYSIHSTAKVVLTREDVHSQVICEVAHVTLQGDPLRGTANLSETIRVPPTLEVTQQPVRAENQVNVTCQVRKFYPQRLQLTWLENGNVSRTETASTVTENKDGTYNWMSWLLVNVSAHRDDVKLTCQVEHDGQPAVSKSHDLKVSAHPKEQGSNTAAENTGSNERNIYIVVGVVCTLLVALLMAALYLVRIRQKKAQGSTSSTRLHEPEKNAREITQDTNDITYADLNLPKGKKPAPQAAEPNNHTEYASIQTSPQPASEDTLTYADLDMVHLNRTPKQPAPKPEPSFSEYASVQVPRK
T1 sequence (Q08722 whole entry, looked up): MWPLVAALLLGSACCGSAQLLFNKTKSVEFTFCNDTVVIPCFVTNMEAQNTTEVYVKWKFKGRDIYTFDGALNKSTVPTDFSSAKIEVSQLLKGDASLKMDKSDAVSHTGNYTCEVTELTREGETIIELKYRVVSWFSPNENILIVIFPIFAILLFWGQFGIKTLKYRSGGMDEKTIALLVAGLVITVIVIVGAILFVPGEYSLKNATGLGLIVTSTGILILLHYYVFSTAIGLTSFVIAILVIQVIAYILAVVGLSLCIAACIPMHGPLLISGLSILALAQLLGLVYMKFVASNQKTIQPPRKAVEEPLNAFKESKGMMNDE
How it was run: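 First, His-tagged CD47 and Eu-labelled anti-His antibody met the compound for 30 min; next, site-specifically biotinylated SIRPalpha was added for 30 min; finally streptavidin-APC was added before reading the TR-FRET ratio.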

[7] = target: T1, Tyrosine-protein phosphatase non-receptor type substrate 1 (Homo sapiens) + Leukocyte surface antigen CD47 (Homo sapiens); test: CD47-SIRPalpha protein protein interaction - HTRF assay qHTS validation (AID 1347058; active means well fitted curve in the direction sought with a large enough effect in the signal ratio, not every such curve was filed as active; the % refers to the signal ratio;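 further: recombinant soluble extracellular CD47 with His tag and biotinylated SIRPalpha domains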); conditions: TR-FRET HTRF CD47-His / biotin-SIRPalpha binding, ratio 665/615; series mostly up to 38.3 µM
How it was run: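 TR-FRET read (Ch1/Ch2 ratio) of soluble extracellular CD47 and Avi-biotinylated SIRPalpha domains in PBS pH 7.4 with 0.05% IGEPAL; 7-point compound titration. Sequential 30 min room-temperature steps; non-biotinylated SIRPalpha as control inhibitor.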

[8] = target: T1, Tyrosine-protein phosphatase non-receptor type substrate 1 (Homo sapiens) + Leukocyte surface antigen CD47 (Homo sapiens); test: CD47-SIRPalpha protein protein interaction - Alpha assay qHTS validation (AID 1347059); conditions: AlphaScreen CD47-His/biotin-SIRPalpha binding, LOPAC; series mostly up to 38.3 µM;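 further: bead proximity luminescence from CD47 binding SIRPalpha after compound preincubation with SIRPalpha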
How it was run: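 Biotinylated Avi-tagged SIRPalpha (25 nM) preincubated 30 min with compound, then His-tagged CD47 (12.5 nM) added 30 min; AlphaScreen with Ni-NTA acceptor and streptavidin donor beads. PBS pH 7.4, 0.05% IGEPAL, room temperature; 7-point titrations.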

[9] = target: Parathyroid hormone/parathyroid hormone-related peptide receptor (Homo sapiens) (UniProt Q03431); test: qHTS for PTHR1 Agonists: Optimization Screen against the NCGC LOPAC library (AID 1347079); conditions: HEK293 GP2 PTHR1 GloSensor cAMP luminescence, 1 h; series mostly up to 57.1 µM;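 further: GloSensor cAMP luminescence in HEK-293 GP2 cells expressing human PTHR1 with IBMX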
Chain of Parathyroid hormone/parathyroid hormone-related peptide receptor (Homo sapiens) (Q03431 whole entry, looked up): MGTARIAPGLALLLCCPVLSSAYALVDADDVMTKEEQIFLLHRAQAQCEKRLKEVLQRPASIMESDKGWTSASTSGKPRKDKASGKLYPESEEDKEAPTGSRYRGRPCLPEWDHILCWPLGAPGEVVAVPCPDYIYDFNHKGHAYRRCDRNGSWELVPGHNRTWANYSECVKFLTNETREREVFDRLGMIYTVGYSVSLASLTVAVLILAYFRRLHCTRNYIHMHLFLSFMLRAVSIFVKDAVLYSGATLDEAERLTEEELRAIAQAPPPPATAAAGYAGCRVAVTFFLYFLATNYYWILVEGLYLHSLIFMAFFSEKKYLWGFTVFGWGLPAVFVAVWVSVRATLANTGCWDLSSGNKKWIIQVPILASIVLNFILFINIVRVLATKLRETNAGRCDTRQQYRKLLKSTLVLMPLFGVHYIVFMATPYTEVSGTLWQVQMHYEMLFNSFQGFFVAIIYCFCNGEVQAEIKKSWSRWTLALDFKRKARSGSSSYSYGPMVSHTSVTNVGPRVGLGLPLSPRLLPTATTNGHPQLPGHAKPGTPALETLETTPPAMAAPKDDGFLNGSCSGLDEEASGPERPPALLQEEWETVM
How it was run: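 Agonist readout: GloSensor cAMP luminescence, read after 15 min at room temperature. HEK-293-derived GP2 line carries PTHR1; compounds tested as a titration for 1 hr at 37C in presence of IBMX. M-PTH (1-15) served as control.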

Structure (SMILES) | outcome ([1]; at 44.5 µM (top of the series)) | Potency [2] | Potency [3] | Potency [4] | Potency [5] | outcome [6] | outcome [7] | Potency [8] | Potency [1] | Potency [9]
CN(C)C(=N)N=C(N)N | inactive |  |  |  |  |  |  |  |  | 
O=C(Nc1ccc([N+](=O)[O-])cc1Cl)c1cc(Cl)ccc1O |  | 0.464 µM (active) | 0.953 µM (active) | 1.31 µM (active) | inactive and 1.48 µM (active) | inactive | inactive | inactive |  | 
COc1ccc(CCN(C)CCCC(C#N)(c2ccc(OC)c(OC)c2)C(C)C)cc1OC (stereo unspecified) |  |  |  |  | inactive |  |  |  | 20.6 µM (active) | 
CN1CCC(=C2c3ccccc3C=Cc3ccccc32)CC1 |  | inactive | inactive | 11.7 µM (active) | inactive | inactive |  | inactive |  | inactive
CC(COc1ccccc1)N(CCCl)Cc1ccccc1 (stereo unspecified) |  | inactive | inactive | inactive | inactive |  |  |  |  | inactive
CC(C(=O)O)c1cccc(C(=O)c2ccccc2)c1 (stereo unspecified) |  |  | inactive | inactive | inactive |  |  |  | inactive | inactive
CC(C)NCC(O)COc1ccc(CCOCC2CC2)cc1 (stereo unspecified) |  | inactive | inactive | inactive | inactive | inactive | inactive | inactive |  | inactive
CC1(CN2CCC(n3c(=O)[nH]c4ccccc43)CC2)OCc2ccccc2-n2cccc21 (stereo unspecified) |  |  |  |  | inactive |  |  |  | inactive | 
CC(C)C(=O)Nc1ccc([N+](=O)[O-])c(C(F)(F)F)c1 |  |  | inactive | inactive | inactive | inactive |  | inactive | inactive | 
CC[C@@]1(O)C(=O)OCc2c1cc1n(c2=O)Cc2cc3c(CN(C)C)c(O)ccc3nc2-1 |  |  |  |  | inactive and 41.8 nM (active) |  |  |  | 5.9 µM (active) and 8.2 µM (active) | 
CC#C[C@]1(O)CC[C@H]2[C@@H]3CCC4=CC(=O)CCC4=C3[C@@H](c3ccc(N(C)C)cc3)C[C@@]21C |  |  | inactive |  | inactive | inactive |  |  | 23.1 µM (active) | inactive
C[C@@H]1CC(=O)NN=C1c1ccc(NN=C(C#N)C#N)cc1 |  |  |  |  | inactive and 14.8 µM (active) |  |  |  | inactive | 
CS(=O)(=O)CCNCc1ccc(-c2ccc3ncnc(Nc4ccc(OCc5cccc(F)c5)c(Cl)c4)c3c2)o1 |  |  |  |  | inactive |  |  |  | 18.7 µM (active) and inactive and 20.6 µM (active) | 
Clc1ccc2nsnc2c1NC1=NCCN1 |  |  | inactive | inactive | inactive |  |  |  | inactive | inactive
CN(Cc1cnc2nc(N)nc(N)c2n1)c1ccc(C(=O)N[C@@H](CCC(=O)O)C(=O)O)cc1 |  |  | inactive | inactive | inactive | inactive |  | inactive | 10.3 nM (active) and 37.2 nM (active) | 
CC(=O)OCC(CCn1cnc2cnc(N)nc21)COC(C)=O |  |  |  |  | inactive | inactive | inactive | inactive | inactive | 
CN(C)CCCN1c2ccccc2CCc2ccc(Cl)cc21 |  |  |  | 7.36 µM (active) | inactive |  |  |  | 20.9 µM (active) | inactive
CC(CCc1ccc(O)cc1)NCCc1ccc(O)c(O)c1 (stereo unspecified) |  | inactive | inactive | inactive | inactive | inactive | inactive | inactive |  | inactive

Structure (SMILES) | outcome ([1]; at 44.5 µM (top of the series)) | Potency [2] | Potency [3] | Potency [4] | Potency [5] | outcome [6] | outcome [7] | Potency [8] | Potency [1] | Potency [9]
CC12CC3CC(C)(C1)CC(N)(C3)C2 |  | inactive | inactive | inactive | inactive | inactive | inactive |  |  | 
O=C1Cc2cc(CCN3CCN(c4nsc5ccccc45)CC3)c(Cl)cc2N1 |  |  | inactive |  | inactive | inactive | inactive | inactive | inactive | inactive
Clc1ccc2c(c1)C(N1CCNCC1)=Nc1ccccc1O2 |  |  |  | 8.26 µM (active) | inactive | inactive | inactive | inactive | inactive and 20.6 µM (active) | 
CN(CCOc1ccc(NS(C)(=O)=O)cc1)CCc1ccc(NS(C)(=O)=O)cc1 |  |  |  |  | inactive | inactive | inactive | inactive | inactive | 
O=c1[nH]cc(F)c(=O)[nH]1 |  | inactive | inactive | inactive | inactive | inactive | inactive | inactive |  | 
CN1CCN(C2=Nc3cc(Cl)ccc3Nc3ccccc32)CC1 |  | inactive | inactive | 10.4 µM (active) | inactive | inactive | inactive | inactive |  | 
OCCN(CCO)c1nc(N2CCCCC2)c2nc(N(CCO)CCO)nc(N3CCCCC3)c2n1 |  | inactive | inactive | inactive | inactive |  |  | inactive |  | inactive
Fc1ccc([C@@H]2CCNC[C@H]2COc2ccc3c(c2)OCO3)cc1 |  | inactive | inactive |  | inactive | inactive |  |  |  | inactive
CS(=O)(=O)Nc1ccc([N+](=O)[O-])cc1Oc1ccccc1 |  |  | inactive | inactive | inactive |  |  |  | inactive | inactive
COc1ccccc1N1CCN(CC(O)COc2cccc3ccccc23)CC1 (stereo unspecified) |  | inactive | inactive | inactive | inactive | inactive | inactive | inactive |  | inactive
Nc1nnc(-c2cccc(Cl)c2Cl)c(N)n1 |  |  |  |  | inactive | inactive | inactive | inactive | inactive | inactive
Cn1ccc2cc3c(cc21)CCN3C(=O)Nc1cccnc1 |  |  |  |  | inactive | inactive | inactive | inactive | inactive | inactive
CN1CCC(=C2c3ccccc3CC(=O)c3sccc32)CC1 |  |  | inactive |  | inactive | inactive | inactive | inactive |  | inactive
CCOC(=O)Nc1ccc(NCc2ccc(F)cc2)nc1N |  |  |  | inactive | inactive | inactive |  | inactive | inactive | 
Clc1ccc(C(c2ccccc2Cl)C(Cl)Cl)cc1 (stereo unspecified) |  |  | inactive | inactive | inactive and 18.7 µM (active) | inactive |  | inactive |  | 
CCCNCC(O)COc1ccccc1C(=O)CCc1ccccc1 (stereo unspecified) |  | inactive | inactive | inactive | inactive | inactive | inactive | inactive |  | inactive
Cn1c(=O)c2c(ncn2C)n(C)c1=O |  |  |  | inactive | inactive |  |  |  | inactive | 
CN1CCN2c3ccccc3Cc3ccccc3C2C1 (stereo unspecified) |  | inactive | inactive | inactive | inactive | inactive | inactive | inactive |  | inactive
